# Assay results from the supplement of paper PMC8728848.
# This is one part of a sample in which the strongest signals are shown more often than they occur.
# B1: B160 (Bifidobacterium sp) (protein)
# chain: MVSHNKRIVAALAAVAAMGIGLAGCGGSDTAGDTKSGSDGGVVNITYMHRLPDSEGMTLVNDIVAKWNKEHPNIQVKATKFDGNAADMIKKLETDVKAGNAPDLAQVGYAEVPEVFTKGLLQDVTDEAAKYKDDFASGPFALMQVDGKTYGLPQDTGPLTYFYNAAEFEKLGITVPKTADELIETAKKTAAQGKYIMTFTPDEAMMMMSGQAGASGPWYKVDGNSWVVNTQTKGSKAVADVYQQLIDNKAALTNPRWDASFDNSIQSGQLIGTVAAAWEAPLFIDSAGGTGAGEWKVTQLGDWFGNGTKTGANGGSGVAVLKGSKHPAEAMEFLDWFNTQVDDLVSQGLVVAATTADAKTPQKWSDYFSGQDVMAEFKTANDNMGDFTYMPGFSAVGAAMKQTAAKAADGSAKVSDVFDTAQKTSVDTLKNLGLSVKE
# What was measured:
# Assay in all cases: glycan array binding signal (z-score within array); higher = stronger binding
# Details in all cases: glycan notation: IUPAC condensed, linker removed
# Gal3S(b1-4)GlcNAc = molecular target: Gal3S(b1-4)GlcNAc
# Summary of the method: (§1)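 Glycan array data came from 3228 arrays in the Consortium for Functional Glycomics database, and only arrays with an available protein sequence were kept. Glycan names were put into IUPAC-condensed notation, and columns mapping to the same glycan were averaged. The binding signal is a within-array Z-score, averaged across arrays of one protein sequence run at different concentrations or buffers and across linkers. A negative Z-score can be read as non-binding.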
# Gal6S(b1-3)GlcNAc6S = molecular target: Gal6S(b1-3)GlcNAc6S
# Summary of the method: as §1
# GalNAc(a1-3)GalNAc = molecular target: GalNAc(a1-3)GalNAc
# Summary of the method: as §1
# [1] = molecular target: GalNAc(a1-3)GalNAc(b1-3)Gal(a1-4)Gal(b1-4)GlcNAc
# Summary of the method: as §1
# [2] = molecular target: GalNAc(b1-4)GlcNAc(b1-3)GalNAc(b1-4)GlcNAc
# Summary of the method: as §1
# [3] = molecular target: GalNAc3S(b1-4)[Fuc(a1-3)]GlcNAc
# Summary of the method: as §1
# Glc(a1-4)Glc = molecular target: Glc(a1-4)Glc
# Summary of the method: as §1
# [4] = molecular target: GlcNAc(b1-2)[GlcNAc(b1-6)]Man(a1-6)[GlcNAc(b1-4)][GlcNAc(b1-2)Man(a1-3)]Man(b1-4)GlcNAc(b1-4)GlcNAc
# Summary of the method: as §1
# [5] = molecular target: GlcNAc(b1-3)Gal(b1-4)GlcNAc(b1-3)Gal(b1-4)GlcNAc(b1-3)Gal(b1-4)GlcNAc(b1-2)[GlcNAc(b1-3)Gal(b1-4)GlcNAc(b1-3)Gal(b1-4)GlcNAc(b1-3)Gal(b1-4)GlcNAc(b1-6)]Man(a1-6)[GlcNAc(b1-3)Gal(b1-4)GlcNAc(b1-3)Gal(b1-4)GlcNAc(b1-3)Gal(b1-4)GlcNAc(b1-2)Man(a1-3)]Man(b1-4)GlcNAc(b1-4)[Fuc(a1-6)]GlcNAc
# Summary of the method: as §1
# [6] = molecular target: GlcNAc(b1-3)Gal(b1-4)GlcNAc(b1-6)[GlcNAc(b1-3)Gal(b1-3)]GalNAc
# Summary of the method: as §1
# GlcNAc(b1-3)GalNAc = molecular target: GlcNAc(b1-3)GalNAc
# Summary of the method: as §1
# GlcNAc(b1-3)Man = molecular target: GlcNAc(b1-3)Man
# Summary of the method: as §1
# [7] = molecular target: GlcNAc(b1-3)[GlcNAc(b1-4)][GlcNAc(b1-6)]GlcNAc
# Summary of the method: as §1
# [8] = molecular target: GlcNAc(b1-4)GlcNAc(b1-4)GlcNAc
# Summary of the method: as §1
# Kdn(a2-3)Gal(b1-3)GlcNAc = molecular target: Kdn(a2-3)Gal(b1-3)GlcNAc
# Summary of the method: as §1
# [9] = molecular target: Man(a1-2)Man(a1-2)Man(a1-3)Man
# Summary of the method: as §1
# [10] = molecular target: Neu5Ac(a2-3)Gal(b1-3)GalNAc
# Summary of the method: as §1
# [11] = molecular target: Neu5Ac(a2-3)Gal(b1-3)GlcNAc(b1-6)GalNAc
# Summary of the method: as §1
# [12] = molecular target: Neu5Ac(a2-3)Gal(b1-3)[Neu5Ac(a2-6)]GlcNAc(b1-3)[Fuc(a1-3)[Gal(b1-4)]GlcNAc(b1-6)]Gal(b1-4)Glc
# Summary of the method: as §1
# Neu5Ac(a2-3)Gal(b1-4)Glc = molecular target: Neu5Ac(a2-3)Gal(b1-4)Glc
# Summary of the method: as §1
# [13] = molecular target: Neu5Ac(a2-3)Gal(b1-4)[Fuc(a1-3)]GlcNAc(b1-3)Gal(b1-4)GlcNAc
# Summary of the method: as §1
# [14] = molecular target: Neu5Ac(a2-6)Gal(b1-4)GlcNAc(b1-2)Man(a1-6)[Gal(b1-4)GlcNAc(b1-2)Man(a1-3)]Man(b1-4)GlcNAc(b1-4)GlcNAc
# Summary of the method: as §1
# [15] = molecular target: Neu5Ac(a2-6)Gal(b1-4)GlcNAc(b1-2)[Neu5Ac(a2-6)Gal(b1-4)GlcNAc(b1-6)]Man(a1-6)[Neu5Ac(a2-6)Gal(b1-4)GlcNAc(b1-2)Man(a1-3)][GlcNAc(b1-4)]Man(b1-4)GlcNAc(b1-4)GlcNAc
# Summary of the method: as §1
# [16] = molecular target: Neu5Ac(a2-6)Gal(b1-4)GlcNAc(b1-3)Gal(b1-4)GlcNAc(b1-3)Gal(b1-4)GlcNAc
# Summary of the method: as §1
# [17] = molecular target: Neu5Ac(a2-6)GalNAc(b1-4)GlcNAc
# Summary of the method: as §1
# Neu5Ac(a2-8)Neu5Ac = molecular target: Neu5Ac(a2-8)Neu5Ac
# Summary of the method: as §1
# [18] = molecular target: Neu5Gc(a2-3)Gal(b1-3)GlcNAc
# Summary of the method: as §1
binder,measurement,setting,value
B1,glycan array binding signal (z-score),Gal3S(b1-4)GlcNAc,-0.172
same,glycan array binding signal (z-score),Gal6S(b1-3)GlcNAc6S,-0.179
same,glycan array binding signal (z-score),GalNAc(a1-3)GalNAc,-0.173
same,glycan array binding signal (z-score),[1],-0.166
same,glycan array binding signal (z-score),[2],-0.191
same,glycan array binding signal (z-score),[3],-0.117
same,glycan array binding signal (z-score),Glc(a1-4)Glc,-0.177
same,glycan array binding signal (z-score),[4],-0.149
same,glycan array binding signal (z-score),[5],-0.094
same,glycan array binding signal (z-score),[6],-0.164
same,glycan array binding signal (z-score),GlcNAc(b1-3)GalNAc,-0.154
same,glycan array binding signal (z-score),GlcNAc(b1-3)Man,-0.156
same,glycan array binding signal (z-score),[7],-0.174
same,glycan array binding signal (z-score),[8],-0.167
same,glycan array binding signal (z-score),Kdn(a2-3)Gal(b1-3)GlcNAc,-0.172
same,glycan array binding signal (z-score),[9],-0.159
same,glycan array binding signal (z-score),[10],-0.204
same,glycan array binding signal (z-score),[11],-0.161
same,glycan array binding signal (z-score),[12],-0.173
same,glycan array binding signal (z-score),Neu5Ac(a2-3)Gal(b1-4)Glc,-0.173
same,glycan array binding signal (z-score),[13],-0.165
same,glycan array binding signal (z-score),[14],-0.136
same,glycan array binding signal (z-score),[15],-0.14
same,glycan array binding signal (z-score),[16],-0.145
same,glycan array binding signal (z-score),[17],-0.167
same,glycan array binding signal (z-score),Neu5Ac(a2-8)Neu5Ac,-0.174
same,glycan array binding signal (z-score),[18],-0.189
